Results on 5 molecules are retold here after PubChem BioAssay.

Calls of active or inactive are those of the source.

The test system of experiment [1] is PRMT1 (protein arginine N-methyltransferase 1). Kind of experiment: PRMT1 binders on small-molecule microarrays, primary screen, biochemical, small-molecule microarray, 635 nm fluorescence (AID 1088).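 Note: binding of Prmt1 protein to compounds spotted on small-molecule microarray slides.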 To be noted: small-molecule microarray binding, higher = more signal.
Experiment [2] in a line: yeast growth modulation, basal conditions, primary screen, YJM789 clinical isolate, OD600, 24 h (AID 1089).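 Note: growth of clinical yeast isolate S. cerevisiae YJM 789 seeded 1000 cells per well; test concentration not given here.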 Particulars: S. cerevisiae YJM789 growth, higher = more signal, called active from +8 up or from −8 down.
Experiment [3] in a line: fission yeast growth modulation, primary screen, strain 972, OD600, 24 h, no modulator (AID 1090).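 Note: basal condition with compound alone and no growth modifier present; test concentration not given here.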 Particulars: S. pombe 972 growth, higher = more signal, called active from +8 up or from −8 down.
A short description of experiment [4]: S. cerevisiae growth modulation with rapamycin, primary screen, strain BY4716, OD600, 96 h (AID 1091). Note: test concentration not given here. Particulars: higher = more signal, called active from +8 up or from −8 down.
The target of experiment [5] is Torsin-1A-interacting protein 2 (Homo sapiens) (UniProt Q8NFQ8). Kind of experiment: LULL1 binders on small-molecule microarray, primary screen, cell lysate, human LULL1 lysate, 635/667 nm fluorescence (AID 1092).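 Note: probe is lysate of COS7 cells overexpressing human LULL1; score merges per-feature 667 nm fluorescence with signal-to-noise.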 To be noted: hLULL1 lysate binding, 635 nm fluorescence, higher = more signal.
The nature of experiment [6]: E. coli growth modulation, two-sided OD650, primary screen, E. coli filamentation project, strain DRC41, 24 h (AID 1093).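 Note: MC1000 strain lacking acrAB efflux and sulA so SOS filamentation is blocked; test concentration not given here.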 Particulars: OD650, 24 h, higher = more signal, called active from +8 up or from −8 down.
Experiment [7] in a line: small-molecule microarray binders of probe aLefty2, primary screen, biochemical, biotinylated probe, 635/667 nm fluorescence (AID 1094).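 Note: score merges spot fluorescence near 667 nm with spot signal-to-noise ratio.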 Particulars: higher = more signal.
In experiment [8] the test system is Noggin (protein binding on small-molecule microarray). Kind of experiment: Noggin binders on small-molecule microarray, primary screen, biochemical, 635/667 nm fluorescence (AID 1095).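 Note: score merges 667 nm feature fluorescence with signal to noise over triplicate slides.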 To be noted: 635 nm fluorescence, higher = more signal.
The target in experiment [9] is Neurogenic locus notch homolog protein 3 (Homo sapiens) (UniProt Q9UM47). Kind of experiment: NOTCH3 binders on small-molecule microarray, primary screen, biochemical, 635/667 nm fluorescence (AID 1096). To be noted: NOTCH3 binding, 635 nm fluorescence, higher = more signal.
A short description of experiment [10]: small-molecule microarray binders of probe aEGFR, primary screen, biochemical, biotinylated probe, 635/667 nm fluorescence (AID 1097).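 Note: probe is a biotinylated anti-EGFR antibody binding compounds printed on slides; score combines fluorescence near 667 nm and signal to noise of each spot.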 Particulars: higher = more signal.
Experiment [11] relates to Plasmodium falciparum Sir2 (PF13_0152, Sir2A). Kind of experiment: pfSir2 binders on small-molecule microarrays, primary screen, biochemical, small-molecule microarray, 635 nm fluorescence (AID 1098).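 Note: score merges spot fluorescence intensity with its signal-to-noise ratio.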 Particulars: small-molecule microarray binding, fluorescence 635 nm; higher = more signal.
A short description of experiment [12]: small-molecule microarray binders of probe aDKK1, primary screen, biochemical, biotinylated probe, 635/667 nm fluorescence (AID 1099).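 Note: score merges 667nm spot fluorescence with signal to noise across triplicate slides; reference of the scale not given here.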 Particulars: higher = more signal.
Experiment [13] is described as follows: small-molecule microarray binders of probe aCHRDL2, primary screen, biochemical, biotinylated probe, 635/667 nm fluorescence (AID 1100). To be noted: higher = more signal.
Experiment [14] is described as follows: splicing luciferase reporter signal modulators, primary screen, spliceosome inhibition project, cell-based, HEK293, splice +/- reporter (AID 1101).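 Note: HEK293 cells carrying a splicing-competent luciferase reporter gene; test concentration not given here.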 To be noted: luminescence, 24 h, higher = more signal, called active from +8 up or from −8 down. On the technique in general: A reporter such as luciferase makes a cellular process visible.
Experiment [15] addresses Fibroblast growth factor 10 (Homo sapiens) (UniProt O15520). Kind of experiment: FGF10 binders on small-molecule microarrays, primary screen, biochemical, small-molecule microarray, 635 nm fluorescence (AID 1102). To be noted: FGF10 binding, fluorescence 635 nm, higher = more signal.
The test system of experiment [16] is glycogen synthase kinase-3 (GSK3A per assay name; protocol says GSK3B). Kind of experiment: GSK3 binders on small-molecule microarrays, primary screen, biochemical, small-molecule microarray, 635 nm fluorescence, GSK3A (AID 1103). Note: the record names both GSK3A and GSK3B. Particulars: small-molecule microarray binding, fluorescence 635 nm; higher = more signal.
For experiment [17], the target named is Epidermal growth factor receptor (Homo sapiens) (UniProt P00533). Kind of experiment: EGFR binders on small-molecule microarrays, primary screen, biochemical, small-molecule microarray, 635 nm fluorescence (AID 1104).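 Note: score merges 667 nm emission intensity with spot signal to noise over triplicate slides.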 To be noted: EGFR binding, higher = more signal.
The target of experiment [18] is Follistatin-related protein 3 (Homo sapiens) (UniProt O95633). Kind of experiment: FSTL3 binders on small-molecule microarrays, primary screen, biochemical, small-molecule microarray, 635 nm fluorescence (AID 1105).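 Note: score merges emission near 667 nm and signal to noise per printed spot across three slides.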 To be noted: FSTL3 binding, higher = more signal.
Experiment [19] has as its target Dickkopf-related protein 1 (Homo sapiens) (UniProt O94907). Kind of experiment: DKK1 binders on small-molecule microarrays, primary screen, biochemical, small-molecule microarray, 635 nm fluorescence scan (AID 1106).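 Note: score merges emission near 667 nm with signal to noise over three replicate slides.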 Particulars: DKK1 binding, higher = more signal.
The test system of experiment [20] is Inhibin beta A chain (activin A). Kind of experiment: INHBA (activin A) binders on microarrays, primary screen, biochemical, small-molecule microarray, 635 nm fluorescence scan (AID 1107).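 Note: mouse activin A protein probed at 4.33 µg/mL on printed slides; score merges bound-protein fluorescence near 667 nm with spot signal-to-noise.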 Particulars: small-molecule microarray binding, higher = more signal.

Chain of Fibroblast growth factor 10 (Homo sapiens) (O15520 whole entry, looked up): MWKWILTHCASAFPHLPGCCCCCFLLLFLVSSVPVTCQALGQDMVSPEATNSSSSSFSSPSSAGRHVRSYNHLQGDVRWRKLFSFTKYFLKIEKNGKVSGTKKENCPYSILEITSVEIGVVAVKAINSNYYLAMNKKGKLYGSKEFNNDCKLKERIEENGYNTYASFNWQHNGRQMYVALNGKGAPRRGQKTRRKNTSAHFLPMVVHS
Chain of Dickkopf-related protein 1 (Homo sapiens) (O94907 whole entry, looked up): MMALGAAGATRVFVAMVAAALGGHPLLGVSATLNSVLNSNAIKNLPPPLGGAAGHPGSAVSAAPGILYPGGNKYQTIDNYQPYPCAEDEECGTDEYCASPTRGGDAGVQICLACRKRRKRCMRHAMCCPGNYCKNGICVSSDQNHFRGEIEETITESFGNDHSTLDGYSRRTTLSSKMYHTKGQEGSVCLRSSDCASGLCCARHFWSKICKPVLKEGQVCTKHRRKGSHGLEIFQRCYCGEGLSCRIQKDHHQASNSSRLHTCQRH
Chain of Epidermal growth factor receptor (Homo sapiens) (P00533 whole entry, looked up): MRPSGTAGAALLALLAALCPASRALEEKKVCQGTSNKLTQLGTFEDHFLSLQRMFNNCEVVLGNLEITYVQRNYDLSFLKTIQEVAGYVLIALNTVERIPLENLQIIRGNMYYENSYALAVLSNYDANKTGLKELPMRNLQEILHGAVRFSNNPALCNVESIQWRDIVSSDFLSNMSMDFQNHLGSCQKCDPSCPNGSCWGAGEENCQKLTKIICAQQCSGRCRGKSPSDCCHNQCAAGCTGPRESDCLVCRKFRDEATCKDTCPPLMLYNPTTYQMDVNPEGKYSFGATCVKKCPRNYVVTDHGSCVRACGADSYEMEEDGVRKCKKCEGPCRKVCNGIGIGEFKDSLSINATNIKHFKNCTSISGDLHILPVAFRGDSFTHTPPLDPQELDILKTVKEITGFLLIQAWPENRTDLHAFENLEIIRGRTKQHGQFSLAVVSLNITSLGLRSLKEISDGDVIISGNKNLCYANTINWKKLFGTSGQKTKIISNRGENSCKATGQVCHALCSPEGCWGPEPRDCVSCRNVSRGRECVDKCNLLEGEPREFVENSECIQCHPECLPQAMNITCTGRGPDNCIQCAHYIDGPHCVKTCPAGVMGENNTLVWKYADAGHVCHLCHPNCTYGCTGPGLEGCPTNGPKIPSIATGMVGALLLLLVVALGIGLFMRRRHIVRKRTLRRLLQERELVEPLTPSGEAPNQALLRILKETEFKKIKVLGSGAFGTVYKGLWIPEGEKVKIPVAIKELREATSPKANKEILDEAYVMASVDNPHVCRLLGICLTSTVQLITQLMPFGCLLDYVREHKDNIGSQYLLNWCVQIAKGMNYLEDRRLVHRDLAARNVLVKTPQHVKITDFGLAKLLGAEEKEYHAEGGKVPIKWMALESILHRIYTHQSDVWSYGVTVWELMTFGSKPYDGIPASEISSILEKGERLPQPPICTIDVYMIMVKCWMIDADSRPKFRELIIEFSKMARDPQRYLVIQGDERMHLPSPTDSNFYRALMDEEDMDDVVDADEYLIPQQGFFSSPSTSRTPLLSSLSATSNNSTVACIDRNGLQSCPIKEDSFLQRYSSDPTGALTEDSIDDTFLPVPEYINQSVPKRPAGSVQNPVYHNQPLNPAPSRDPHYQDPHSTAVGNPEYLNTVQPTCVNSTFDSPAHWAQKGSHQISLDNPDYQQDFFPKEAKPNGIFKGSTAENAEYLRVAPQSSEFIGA
Chain of Torsin-1A-interacting protein 2 (Homo sapiens) (Q8NFQ8 whole entry, looked up): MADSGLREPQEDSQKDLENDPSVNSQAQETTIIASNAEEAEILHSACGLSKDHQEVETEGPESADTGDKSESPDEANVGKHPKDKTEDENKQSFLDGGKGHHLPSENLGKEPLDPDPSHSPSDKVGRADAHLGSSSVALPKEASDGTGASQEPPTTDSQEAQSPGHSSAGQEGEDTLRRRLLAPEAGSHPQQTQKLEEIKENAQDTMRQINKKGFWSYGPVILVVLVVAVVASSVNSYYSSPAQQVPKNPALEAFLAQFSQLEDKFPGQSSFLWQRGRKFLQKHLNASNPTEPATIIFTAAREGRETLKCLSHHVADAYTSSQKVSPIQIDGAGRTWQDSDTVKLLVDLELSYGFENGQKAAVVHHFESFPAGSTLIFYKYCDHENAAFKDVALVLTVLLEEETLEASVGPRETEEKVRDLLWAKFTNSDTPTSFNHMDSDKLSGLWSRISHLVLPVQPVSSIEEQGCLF
Chain of Follistatin-related protein 3 (Homo sapiens) (O95633 whole entry, looked up): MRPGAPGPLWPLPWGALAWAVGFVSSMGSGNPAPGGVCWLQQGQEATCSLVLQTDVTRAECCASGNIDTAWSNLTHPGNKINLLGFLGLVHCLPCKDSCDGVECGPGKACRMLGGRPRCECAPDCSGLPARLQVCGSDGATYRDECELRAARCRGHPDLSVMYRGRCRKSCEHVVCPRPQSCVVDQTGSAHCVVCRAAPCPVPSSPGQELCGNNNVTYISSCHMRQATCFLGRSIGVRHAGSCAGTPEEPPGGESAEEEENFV
Chain of Neurogenic locus notch homolog protein 3 (Homo sapiens) (Q9UM47 whole entry, looked up): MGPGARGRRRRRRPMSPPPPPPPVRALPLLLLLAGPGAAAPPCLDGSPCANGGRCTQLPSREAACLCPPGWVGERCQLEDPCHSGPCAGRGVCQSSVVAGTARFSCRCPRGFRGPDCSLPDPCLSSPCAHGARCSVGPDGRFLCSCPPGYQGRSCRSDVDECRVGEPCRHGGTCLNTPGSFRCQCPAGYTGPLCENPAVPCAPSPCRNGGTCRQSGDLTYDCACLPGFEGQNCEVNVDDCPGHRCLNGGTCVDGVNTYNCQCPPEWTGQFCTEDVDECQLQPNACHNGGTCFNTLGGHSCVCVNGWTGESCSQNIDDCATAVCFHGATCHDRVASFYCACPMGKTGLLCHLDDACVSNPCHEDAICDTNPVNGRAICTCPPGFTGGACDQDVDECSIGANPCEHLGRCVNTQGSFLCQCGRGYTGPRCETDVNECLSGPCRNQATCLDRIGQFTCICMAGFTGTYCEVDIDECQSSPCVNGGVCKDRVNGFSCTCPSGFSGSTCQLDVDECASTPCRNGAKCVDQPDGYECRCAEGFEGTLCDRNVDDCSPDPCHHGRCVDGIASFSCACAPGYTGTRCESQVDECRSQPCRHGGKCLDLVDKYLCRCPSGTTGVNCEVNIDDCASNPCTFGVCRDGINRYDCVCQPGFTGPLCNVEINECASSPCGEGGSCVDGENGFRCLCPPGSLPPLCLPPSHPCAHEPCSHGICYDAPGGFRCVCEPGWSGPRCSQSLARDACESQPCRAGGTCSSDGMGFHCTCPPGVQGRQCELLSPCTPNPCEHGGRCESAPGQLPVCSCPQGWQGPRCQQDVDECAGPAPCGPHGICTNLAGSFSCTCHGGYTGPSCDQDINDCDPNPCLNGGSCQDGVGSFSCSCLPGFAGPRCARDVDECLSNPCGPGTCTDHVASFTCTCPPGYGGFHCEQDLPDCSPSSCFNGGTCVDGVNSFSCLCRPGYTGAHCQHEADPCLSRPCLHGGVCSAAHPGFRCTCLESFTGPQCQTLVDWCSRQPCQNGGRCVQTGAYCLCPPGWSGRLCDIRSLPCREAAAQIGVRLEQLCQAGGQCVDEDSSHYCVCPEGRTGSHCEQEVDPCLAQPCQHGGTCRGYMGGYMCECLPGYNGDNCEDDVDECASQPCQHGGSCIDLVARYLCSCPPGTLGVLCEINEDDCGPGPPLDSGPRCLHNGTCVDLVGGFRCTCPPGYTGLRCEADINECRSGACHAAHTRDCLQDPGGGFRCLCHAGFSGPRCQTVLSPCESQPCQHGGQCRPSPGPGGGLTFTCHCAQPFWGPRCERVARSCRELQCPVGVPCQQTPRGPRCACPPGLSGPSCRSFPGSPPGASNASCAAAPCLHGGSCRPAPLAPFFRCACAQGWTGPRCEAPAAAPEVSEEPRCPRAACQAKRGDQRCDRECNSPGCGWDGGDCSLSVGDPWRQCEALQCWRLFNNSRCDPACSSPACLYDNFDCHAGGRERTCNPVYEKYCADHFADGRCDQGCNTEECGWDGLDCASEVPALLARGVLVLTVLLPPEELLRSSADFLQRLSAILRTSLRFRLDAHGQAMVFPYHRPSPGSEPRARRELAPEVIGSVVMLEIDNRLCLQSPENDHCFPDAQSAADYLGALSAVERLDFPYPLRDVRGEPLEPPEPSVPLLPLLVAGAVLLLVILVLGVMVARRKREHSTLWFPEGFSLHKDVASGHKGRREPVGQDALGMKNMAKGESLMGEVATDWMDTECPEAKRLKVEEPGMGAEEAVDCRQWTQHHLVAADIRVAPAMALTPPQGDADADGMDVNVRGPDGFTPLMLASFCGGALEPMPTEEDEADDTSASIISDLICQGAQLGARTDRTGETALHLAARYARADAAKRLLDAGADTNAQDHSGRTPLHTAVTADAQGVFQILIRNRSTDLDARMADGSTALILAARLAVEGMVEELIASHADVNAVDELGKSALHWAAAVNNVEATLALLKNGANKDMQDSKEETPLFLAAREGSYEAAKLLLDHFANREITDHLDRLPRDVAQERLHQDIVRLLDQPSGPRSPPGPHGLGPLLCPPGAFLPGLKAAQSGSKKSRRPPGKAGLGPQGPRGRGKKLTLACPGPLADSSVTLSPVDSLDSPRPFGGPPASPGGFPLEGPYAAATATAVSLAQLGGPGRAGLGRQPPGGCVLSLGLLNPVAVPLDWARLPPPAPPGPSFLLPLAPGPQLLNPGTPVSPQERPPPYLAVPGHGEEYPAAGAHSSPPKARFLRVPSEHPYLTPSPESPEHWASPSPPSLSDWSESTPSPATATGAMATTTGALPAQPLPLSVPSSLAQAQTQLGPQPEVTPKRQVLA

Take `CCCC[C@@H]1C[C@H]1[C@@H](NC(=O)Cc1ccccc1)c1ccc(-c2ccccc2)cc1`: the composite z-score is 0.0706 in experiment [1]; 2.94 in experiment [5]; -0.0204 in [7]; -0.219 in [8]; 0.0419 in experiment [9]; -0.125 in experiment [10]. In addition, the composite z-score is -0.146 in [11]; -0.0423 in experiment [12]; 0.712 in experiment [13]; 0.0191 in [15]; 0.117 in experiment [16]; 0.172 in experiment [17]. In addition, the composite z-score in experiment [18] was 0.135; in experiment [19], -0.46; in experiment [20], 0.685. The z-score in [2] was 0.341 (inactive); in [3] it was 0.373 (inactive); in experiment [4], -0.116 (inactive); in experiment [6], -0.255 (inactive); in [14] it was -1.26 (inactive).

For `COC(=O)CCCCCCC(=O)Nc1ccc(NC(=O)CCCC[P+](c2ccccc2)(c2ccccc2)c2ccccc2)cc1`, the composite z-score was -0.148 in experiment [1]; -0.891 in [5]; -0.232 in experiment [7]; 1.23 in [8]; 0.973 in experiment [9]; 0.0042 in experiment [10]. For the same molecule, the composite z-score is 0.5 in [11]; -0.238 in experiment [12]; -0.842 in experiment [13]; 1.38 in experiment [15]; 0.686 in [16]; 0.758 in experiment [17]. For the same molecule, the composite z-score in experiment [18] came out at 0.955; in experiment [19] it was 1.16; in experiment [20], 0.59. Also, the z-score in experiment [2] was -1.65 (inactive); in experiment [3], -7.18 (inactive); in [4] it was -0.786 (inactive); in experiment [6], -18.9 (active); in experiment [14], -0.186 (inactive).

For the molecule `CCOC(=O)c1ccc(NC(=O)O[C@H]2[C@H](OC(=O)Nc3ccc4c(c3)OCO4)[C@@H](OC(=O)Nc3ccc4c(c3)OCO4)[C@@H](OC)O[C@@H]2CO)cc1`, the composite z-score in experiment [1] amounted to 1.53; in experiment [5] it was 3.27; in [7] it was 0.119; in [8], 1.07; in experiment [9] it was 1; in experiment [10], 0.0815. Besides, the composite z-score in experiment [11] came to 1.41; in experiment [12] it was 0.164; in experiment [13], 0.157; in experiment [15] it was 1.4; in [16], 1.33; in experiment [17] it was 0.308. Moreover, the composite z-score in experiment [18] worked out at 1.49; in experiment [19], 0.624; in experiment [20] it was 0.51. In addition, the z-score in [2] was 1.38 (inactive); in experiment [3] it was 2.29 (inactive); in experiment [4], 7.12 (inactive); in experiment [6], 1.15 (inactive); in [14], -0.616 (inactive).

For `O=C1N(Cc2ccccc2)c2ccccc2[C@@H]2OC(c3ccc(OCCCO)cc3)=N[C@]12Cc1ccccc1`, the composite z-score was 1.38 in experiment [1]; 2.93 in [5]; 0.0759 in experiment [7]; 0.307 in [8]; 0.804 in [9]; -0.0391 in experiment [10]. For the same molecule, the composite z-score in experiment [11] came to 0.959; in experiment [12], 0.659; in [13], 1; in [15], 0.504; in experiment [16], 0.852; in experiment [17], 0.224. Besides, the composite z-score was 0.61 in [18], 0.0877 in [19] and 1.13 in experiment [20]. The z-score was -0.548 (inactive) in [2]; -1.14 (inactive) in experiment [3]; 4.88 (inactive) in [4]; 0.8 (inactive) in experiment [6]; -0.0483 (inactive) in [14].

As to `COc1ccc([Si](C)(C)[C@@H]2[C@@H](CC(=O)N3Cc4ccccc4C[C@H]3CO)O[C@]3(C(=O)N(C)c4ccccc43)[C@H]2C)cc1`, the composite z-score in [1] is 1.53; in [5], 1.83; in experiment [7], 0.279; in experiment [8], 1.84; in [9], 1.11; in [10], -0.0052. The composite z-score in experiment [11] is 1.22; in [12], 0.405; in experiment [13], -0.174; in [15] it was 1.15; in experiment [16] it was 1.3; in experiment [17], 1.05. Further, the composite z-score in experiment [18] came out at 1.48; in experiment [19], 0.874; in experiment [20], 0.916. Besides, the z-score was -0.912 (inactive) in experiment [2]; 0.256 (inactive) in experiment [3]; 1.86 (inactive) in [4]; -0.0789 (inactive) in experiment [6]; -1.42 (inactive) in [14].
